Source: PubChem BioAssay (The Scripps Research Institute Molecular Screening Center)
CHO-K1 Ca PAM: counter-screen for M1 PAMs: effect in parental CHO-K1 cells | ATP EC20, Fluo-8 calcium fluorescence; 0% at ATP EC20, 100% at ATP max | activation, % at 3 µM | hit rate 0.02% among 360,000;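 active = activation above the run cutoff, the mean activation of all test compounds plus 3 SD, cut at about 40% in these data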;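 note: peak over basal fluorescence ratio in a 140 s read after ATP addition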
CHRM1 agonist: activates human CHRM1 receptor; P11229; CHO-K1 hM1, Fluo-8 calcium fluorescence, agonist mode; 0% DMSO, 100% acetylcholine EC100; activation, % at 3 µM; hit rate 0.33% among 360,000;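 active = activation above the run's mean compound activation plus 3 SD, cut at about 16% in these data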;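 note: peak over basal fluorescence ratio within a 140 s kinetic read after compound addition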
Target sequence (P11229 whole entry, looked up): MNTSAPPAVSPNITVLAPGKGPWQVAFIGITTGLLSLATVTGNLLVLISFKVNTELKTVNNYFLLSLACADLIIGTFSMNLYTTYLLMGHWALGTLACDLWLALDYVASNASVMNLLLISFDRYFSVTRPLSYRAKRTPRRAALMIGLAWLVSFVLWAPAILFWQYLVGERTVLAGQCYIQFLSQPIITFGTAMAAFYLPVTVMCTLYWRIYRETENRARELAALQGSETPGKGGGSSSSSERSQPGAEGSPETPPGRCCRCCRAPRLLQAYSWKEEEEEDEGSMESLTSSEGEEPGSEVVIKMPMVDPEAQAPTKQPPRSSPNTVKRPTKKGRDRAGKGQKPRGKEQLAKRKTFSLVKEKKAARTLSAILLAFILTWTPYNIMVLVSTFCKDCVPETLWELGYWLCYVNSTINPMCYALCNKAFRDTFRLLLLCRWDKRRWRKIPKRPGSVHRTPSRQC
M1 antag: human CHRM1 antagonism | P11229 | CHO-K1 hM1, Fluo-8 calcium fluorescence, ACh EC80 antagonist | inhibition, % at 3 µM | hit rate 1.3% among 360,000;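 active = percent inhibition above its own plate's cutoff, namely the mean of that plate's compound wells plus 3 SD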;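 note: peak over basal fluorescence ratio during 140 s after agonist addition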
M1 ag parental: nonselective activator or artifact in parental CHO-K1 cells; AID 602248; Fluo-8 calcium fluorescence; scaled to maximal ATP response, vehicle zero; activation, % at 3 µM; hit rate 0.48% among 360,000; in the data active = activation above about 15%;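 note: untransfected CHO-K1 host cells lacking M1 receptor as counterscreen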
CHRM1 PAM: human CHRM1 positive allosteric modulation; P11229; CHO-K1 hM1, Fluo-8 calcium fluorescence, ACh EC20; 0% = ACh EC20, 100% = maximal ACh; activation, % at 3 µM; hit rate 0.088% among 360,000; AID 588819; in the data active = activation above about 19%, passing the limit was not always enough
CHO-K1 Ca antag: counter-screen for M1 antagonists: effect in parental CHO-K1 cells; ATP-induced calcium, Fluo-8 fluorescence; inhibition, % at 3 µM; hit rate 0.6% among 360,000;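 active = inhibition above a per-plate cutoff, the plate's mean sample inhibition plus 3 SD, cut at about 24% in these data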
Large screens that a line does not name were inactive. In the library only some 2.3% were active in any assay of this set; here they are far more common.

CCN(CC)C(=O)Cn1cnc2sc(C)c(S(=O)(=O)N3CCC(C)CC3)c2c1=O	none
Cc1ccc(OCC(=O)N2CCCCC2)c(Br)c1	CHRM1 PAM 27
Cc1cccc(C(=O)NCC(=O)N2CCN(c3ccccn3)CC2)c1	none
CC(=O)Nc1ccc(/C=N/N2C(=O)NC(C)(c3ccc(OC(F)F)cc3)C2=O)cc1 (centres undefined)	CHRM1 agonist 27
COc1cccc(CNS(=O)(=O)c2cc3c4c(c2)CCN4C(=O)CC3)c1	none
CCc1ccccc1-n1c(SCC(=O)N2CCCC2)nnc1-c1ccccn1	none
CCN1/C(=C/c2ccc3cc(C)ccc3[n+]2CC)Sc2cc(C)ccc21	CHRM1 agonist 26, M1 antag 67, M1 ag parental 22, CHO-K1 Ca antag 43
COc1ccc(CCN(/C=C2\Sc3ccccc3C2=O)C(C)=O)cc1OC	none
CCc1nc2ccc(C(=O)N(C)Cc3ccccc3)cn2c1N(C)CCCc1ccccc1	none
CN(C)CCCN(Cc1ccccc1)C(=S)Nc1cccc(C(F)(F)F)c1	none
CC(C)NC(=O)CSc1nc2ccccc2n1CC(=O)N(C(C)C)C(C)C	none
Cc1ccccc1C(=O)N(Cc1cccs1)C1CCS(=O)(=O)C1 (centres undefined)	none
CCOc1cc(/C=C2\SC(=S)N(NS(=O)(=O)c3ccccc3)C2=O)ccc1O	none
CN(Cc1ccccc1)C1CCN(Cc2ccccc2[N+](=O)[O-])CC1	M1 antag 89.6
O=S(=O)(Nc1ccc2c(c1)OCO2)c1ccc(Cl)cc1F	none
CCCCC(=O)N(C)c1c(CC)nc2c(OCCOc3ccc(F)cc3)cccn12	none
C[C@H](CO)N1C[C@H](C)[C@@H](CN(C)S(=O)(=O)c2ccccc2)OCc2cn(nn2)CCCC1=O	M1 antag 24
c1ccc(-c2csc3ncnc(NCc4ccccn4)c23)cc1	M1 antag 43
Cc1cccc(N2C(=O)c3cccc4c(N(C)CCO)ccc(c34)C2=O)c1	CHRM1 agonist 22.8, M1 ag parental 19.8
CC(=O)c1ccc(NC(=O)Cn2cnc(S(=O)(=O)N3CCc4ccccc43)c2)cc1	CHO-K1 Ca antag 24.6
Cc1cc(C)nc(/N=C(\N)Nc2ccc(OCc3ccccc3)cc2)n1	CHRM1 agonist 70, M1 antag 89, M1 ag parental 91, CHO-K1 Ca antag 89
NS(=O)(=O)c1cccc(NC(=O)COC(=O)Cc2ccc(S(=O)(=O)N3CCOCC3)s2)c1	none
C#CCCOC(=O)N1C2=NC(C(=O)OC)=C(C(=O)OC)[C@@H]3Nc4ccccc4[C@]23C[C@H]1C(=O)OC	none
COc1cccc(CNC(=O)CCCC(=O)NC(C)CCc2ccccc2)c1 (centres undefined)	none
Cc1ccc(-n2c(C)nc3c(cnn3-c3ccc(F)cc3)c2=O)cc1C	M1 antag 29
CCOC(=O)c1c(C)[nH]c(C(=O)OCC(=O)Nc2sccc2C(N)=O)c1C	M1 antag 31, M1 ag parental 17
CCNC(=O)NC1c2ccccc2CSc2ccccc21 (centres undefined)	none
COc1ccc(OCc2cc(C(=O)NCCN3CCCc4ccccc43)no2)c(Cl)c1	M1 antag 53
O=Cc1cccc(OC(=O)Nc2ccccc2)c1	none
O=C(COc1ccc(-c2ccccc2)cc1)Nc1cccnc1	M1 antag 39, M1 ag parental 18
CCN(CC)S(=O)(=O)c1ccc2c(c1)c(=O)c(C(=O)N1CCN(c3ccccn3)CC1)cn2C	none
O=C(COC(=O)CNC(=O)C1CCCCC1)Nc1ccccc1OC(F)F	none
COc1ccc(CN(C)C(=O)C(CCSC)NS(=O)(=O)c2ccc3c(c2)OCCO3)c(OC)c1OC (centres undefined)	none
CCCCCCCCCCOC(=O)Cn1c(COc2cccc(C)c2)[n+](C)c2ccccc21	M1 antag 36
O=C1CCC(c2ccccc2)(C2CCN(Cc3ccccc3)CC2)C(=O)N1 (centres undefined)	M1 antag 98
COc1ccc(NC2CC(=O)N(c3cc([N+](=O)[O-])ccc3C)C2=O)cc1 (centres undefined)	none
N#Cc1c(C(F)(F)F)cc(-c2ccco2)nc1SCc1ccccn1	M1 ag parental 18
O=C(CCc1ccccc1)NNC(=S)NC(=O)c1ccccc1	none
Cc1c(C(=O)NN)[nH]c2ccc([N+](=O)[O-])cc12	M1 ag parental 26
CCN(CC)CCCCN1c2ccccc2Sc2ccccc21	M1 antag 101
CC(C)NC(=S)NC(=O)c1ccc(Cl)cc1Cl	none
CC(C)N1CCC(N2CCN(Cc3ccc(-c4ccc(Cl)cc4)o3)CC2CCO)CC1 (centres undefined)	none
O=C(c1cccs1)N1CCC(c2nc3c(nnn3Cc3ccccc3Cl)c(=O)[nH]2)CC1	none
CN1CCN(CC(=O)N2c3ccccc3Sc3ccccc32)CC1	M1 antag 99.9
Cc1ccc(S(=O)(=O)N2CCN(C(=O)COC(=O)c3ccc(C(C)(C)C)cc3)CC2)c(C)c1	none
CN(c1ccccc1)S(=O)(=O)c1cccc(NC(=O)CSc2nncs2)c1	CHO-K1 Ca antag 29
COc1ccc(Nc2ncnc3c2c(C)c(C)n3CCO)cc1	none
NNC(=O)Cn1nc(Cc2ccccc2)n(N)c1=O	none
NNC(=O)c1[nH]c2ccc([N+](=O)[O-])cc2c1-c1ccccc1	none
COc1cc(CNCCNC(=O)c2nonc2N)ccc1OCc1ccc(Cl)nc1	M1 ag parental 20
O=C(c1cc(-c2ccccc2)nc2ccccc12)N1N=C(C(F)F)CC1(O)C(F)F (centres undefined)	CHRM1 PAM 22
CCOC(=O)c1c(C)[nH]c(C(=O)OCC(=O)N2CCN(S(=O)(=O)c3ccc(C)cc3C)CC2)c1C	none
CCCNC(=O)C1(C)CCCN(CC(=O)c2ccccc2OC)C1 (centres undefined)	none
c1ccc(CCNc2ncnc3ccccc23)cc1	CHO-K1 Ca antag 32
CC/C(=N\NC(=O)Nc1ccccc1)c1ccccc1	CHO-K1 Ca antag 34
Cc1ccc(CS(=O)Cc2ccc(C(=O)NC3CCCCC3)o2)cc1 (centres undefined)	none
Cc1ccc(S(=O)(=O)N2CCCCC2)cc1NS(=O)(=O)c1ccc(Cl)c(C(=O)O)c1	none
CSCc1ccc(C(=O)N2CCC(N3CCC(C(=O)NC(C)C)CC3)CC2)o1	none
CN(CC(=O)Nc1ccccc1Cl)C(=O)c1cccc(S(=O)(=O)N2CCN(c3ccccc3)CC2)c1	CHO-K1 Ca antag 28.3
CC(OC(=O)c1cccc(S(=O)(=O)N2CCOCC2)c1)C(=O)NC1CCCCC1C (centres undefined)	none
Cc1ccc(NC(=O)/C(=C\c2ccc([N+](=O)[O-])cc2)NC(=O)c2ccccc2)cc1	none
COc1ccc(C(=O)Nc2c3c(nn2-c2ccc([N+](=O)[O-])cc2)CS(=O)(=O)C3)cc1	M1 ag parental 18
CCCCc1cc(O)c(CCCC)c(O)c1	CHRM1 agonist 55, M1 antag 51, M1 ag parental 47, CHO-K1 Ca antag 48
O=C(O)Cc1ccc(NS(=O)(=O)c2ccc3ccccc3c2)cc1	none
Cc1nc2ncnn2c(N2CCN(C(c3ccccc3)c3ccccc3)CC2)c1C	none
